HCV inhibitor – inhibitors of hepatitis C virus infection; 3.4% of 340,000 active; Huh7.5.1 HCVcc-Cre infection, luciferase reporter, 44 h; Potency, µM (titrated, usually from 41.8 µM), inactives show at the top dose activity change, negative = inhibition, most hits filed as inhibitors; AID 651820; further: potency means the concentration at half of the fitted maximal effect
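Compounds are dispensed onto cells plated 4 h earlier at 1,000 per well, with HCVcc-Cre virus (about 0.5 moi) added next. Following 44 h of culture, luminescent signal is measured for 15 sec after 15 min with substrate at room temperature.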
FMDV inh – blocks foot and mouth disease virus; AID 1159524; Potency, µM (top dose mostly 57.9 µM), inactives show top-dose activity change, negative = inhibition, usual class: inhibitors; 1.2% of 410,000 active; FMDV antiviral cell-based qHTS; calls by dose curve; tested in HEK293T cells; further: read-out not given here; potency means the concentration at half of the fitted maximal effect; nearly all actives have a fitted effect of over 45% in size
Vaccinia Venus – vaccinia inhibition (Venus reporter). Vaccinia virus Venus reporter expression, fluorescence. Potency, µM (top dose mostly 36.5 µM), for the others: at the highest dose activity change, negative = inhibition, actives largely listed as inhibitors. 0.46% of 330,000 active. AID 720580; calls by dose curve; tested in A549 cells; further: potency means the concentration at half of the fitted maximal effect; nearly all actives have a fitted effect of over 30% in size
Sm TGR inh – inhibitors of Schistosoma mansoni thioredoxin glutathione reductase. purified TGR, DTNB reduction, TNB absorbance 405 nm. 3% of 360,000 active. Potency, µM (top dose mostly 114 µM), without a hit: at the highest dose activity change, negative = inhibition, actives largely listed as inhibitors; further: potency means the concentration at half of the fitted maximal effect; nearly all actives have a fitted effect of over 60% in size
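Kinetic colorimetric format: TGR-catalysed, NADPH-driven DTNB reduction monitored via TNB absorbance. Enzyme dispensed at 20 nM; compound exposure 15 min at room temperature before reaction start.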
HCMV inh – blocks human cytomegalovirus replication; HFF cells, HCMV-luciferase reporter, 72 h; active compounds read low; activity change, negative = inhibition, % at 57.5 µM; 4.5% of 410,000 active; AID 1259415; in the data active means activity change below about -60%; inconclusive means no clear call, values can overlap the other calls; inactive means above about -39%
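Cell-based, HFFs, 1000 cells/well, 16 h 37C; cpds in DMSO + HCMV-luc, MOI 1 PFU/cell; 72 h 37C; OneGlo luminescence after 5 min RT; norm. to buffer vs Salinomycin 10uM.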
VACV mCherry inh – vaccinia inhibition (mCherry reporter); Potency, µM (series often up to 36.5 µM), without a hit: top-dose activity change, negative = inhibition, usual class: inhibitors; Vaccinia virus mCherry reporter infection, fluorescence; AID 720579; 0.63% of 310,000 active; calls by dose curve; tested in A549 cells; further: potency means the concentration at half of the fitted maximal effect; nearly all actives have a fitted effect of over 35% in size
The depositor's hits bear a star; ! = a repeat was not active; [ ] = another dose, or the depositor's remark. Sampled rows, rich in hits. Any-hit rate of the full collection: about 9.3%. Unless noted, the call rests on the fitted dose curve; in most records, active means well fitted curve in the direction sought with a large enough effect; inconclusive means small, poorly fitted or top-dose-only effect, or another doubt; inactive means no such curve, though single readings can be large; an effect the other way counts as inactive or inconclusive. On the % scale 0 is the no-effect control and ±100 the full control effect.

Cc1cccc(N2CCN(C(=O)C3CCN(c4ncnc5c4nc4n5CCCCC4)CC3)CC2C)c1 (stereo unspecified) was read as HCV inhibitor 5.6µM*, FMDV inh 32µM*, Vaccinia Venus inconclusive, Sm TGR inh -6%, HCMV inh -96*! and VACV mCherry inh inconclusive.
`Cc1cc(NC(=O)CSc2cn(CC(=O)N(C(C)C)C(C)C)c3ccccc23)no1` gave HCV inhibitor inconclusive, FMDV inh -6%, Vaccinia Venus -4%, Sm TGR inh -12%, HCMV inh -34 and VACV mCherry inh -9%.
Screening O=c1c(-c2cccc(Cl)c2)nc2cncnc2n1Cc1ccc(F)cc1 returned FMDV inh -13%.
Screening CC[C@@]1(O)C(=O)OCc2c1cc1n(c2=O)Cc2cc3c(N)cccc3nc2-1 returned HCV inhibitor 27%, FMDV inh inconclusive, Vaccinia Venus inconclusive, Sm TGR inh inconclusive, HCMV inh -99* and VACV mCherry inh inconclusive.
For Cc1ccc(C2c3c(-c4ccccc4O)n[nH]c3C(=O)N2CCc2ccccc2)cc1 (stereo unspecified) the results were FMDV inh -16%, Vaccinia Venus -9%[7.34 µM], Sm TGR inh 3%, HCMV inh -94* and VACV mCherry inh -9%[7.34 µM].
For Nc1cc(N)c(OCC(F)(F)F)cc1OCC(F)(F)F the results were HCV inhibitor -2%, FMDV inh 0%, Vaccinia Venus 4% and Sm TGR inh 1.1µM*.
For CC(=O)Nc1ccc(NC(=O)Cc2sc(-c3cccnc3)nc2-c2ccc(C)cc2)cc1 the results were HCV inhibitor -9%, FMDV inh 31%, Vaccinia Venus -22%, HCMV inh -25 and VACV mCherry inh inactive.
Screening CC(C)(C)c1nc(NC(=O)Nc2ccccc2)sc1Br returned HCV inhibitor inconclusive, FMDV inh inconclusive, Sm TGR inh 6% and HCMV inh -97*.
Screening NC(=O)Nc1cccc2ccccc12 returned HCV inhibitor inconclusive, FMDV inh -9%, Vaccinia Venus 4%, Sm TGR inh -11%, HCMV inh -14 and VACV mCherry inh -10%.
Cc1ccc(S(=O)(=O)c2nc(Cc3ccccc3)oc2N2CCOCC2)cc1 was read as HCV inhibitor 11%, FMDV inh 5%, Vaccinia Venus 6%, Sm TGR inh 0.79µM*, HCMV inh 15 and VACV mCherry inh -14%.
`CCOC(=O)C1C(=O)C=C(Nc2ccccc2F)CC1c1ccccc1` (stereo unspecified) gave HCV inhibitor 6%, FMDV inh 30%, Vaccinia Venus 1%, Sm TGR inh -16%, HCMV inh 24 and VACV mCherry inh -15%.
Screening CC(=O)OC(C)(C)/C=C/C(=O)[C@](C)(O)C1[C@H](O)C[C@@]2(C)C3CC=C4C(C[C@H](O)C(=O)C4(C)C)[C@]3(C)C(=O)C[C@]12C (stereo partly specified) returned HCV inhibitor -19%, FMDV inh 28µM*, Vaccinia Venus 2.5µM* and VACV mCherry inh 0.5µM*.
`O=C1NC2=C(CCc3ccccc32)C(c2ccc(Br)cc2)N1` (stereo unspecified) gave HCV inhibitor 0%, FMDV inh inconclusive, Vaccinia Venus -19%, Sm TGR inh 50µM*, HCMV inh -20 and VACV mCherry inh -28%.
COc1c(Br)cc(C(N)=O)cc1OCc1ccccc1 was read as HCV inhibitor inconclusive, FMDV inh 55%, Vaccinia Venus -8%, Sm TGR inh -1%, HCMV inh -13 and VACV mCherry inh -27%.
`CC(=O)Oc1ccc(N2C(=O)C3C4C=CC(C5CC45)C3C2=O)cc1[N+](=O)[O-]` (stereo unspecified) gave HCV inhibitor 7%, FMDV inh -22%, Vaccinia Venus -7%, Sm TGR inh 10µM*, HCMV inh -16 and VACV mCherry inh -14%.
COc1ccc(NC(=O)Cn2nnc3sc4c(c3c2=O)CCCC4)cc1 was read as FMDV inh -8%, Vaccinia Venus -1%, Sm TGR inh -1%, HCMV inh -4 and VACV mCherry inh -3%.
For CCOc1ccccc1CNC(=O)C1CCN(C2=NS(=O)(=O)C(c3ccc(C)c(C)c3)=C2C)CC1 the results were FMDV inh -22%, Vaccinia Venus 2%, Sm TGR inh 3%, HCMV inh -8 and VACV mCherry inh -3%.
COc1cc(N2CCOCC2)ccc1C=C1C(=O)NC(=O)NC1=O was read as HCV inhibitor 11%, FMDV inh -14%, Vaccinia Venus 9%, Sm TGR inh -8%, HCMV inh -30 and VACV mCherry inh -11%.
Screening C/C(=N/NC(=O)Cc1cccn1C)c1ccccc1 returned HCV inhibitor -1%, Vaccinia Venus -7%, Sm TGR inh 6%, HCMV inh 41 and VACV mCherry inh -9%.
CCN(CC)S(=O)(=O)c1ccc(Cl)c(NC(=O)COC(=O)c2cc(-c3ccccc3Cl)nc3ccccc23)c1 was read as HCV inhibitor -15%, FMDV inh -17%, Vaccinia Venus -19%, Sm TGR inh 5%, HCMV inh -22 and VACV mCherry inh -6%.
Nc1c(-c2ccccc2)c(CSc2nc3ccccc3[nH]2)nn1-c1cccc(Cl)c1 was read as HCV inhibitor inconclusive, FMDV inh inconclusive, Vaccinia Venus inconclusive, Sm TGR inh -9%, HCMV inh -95* and VACV mCherry inh inconclusive.
`Cc1ccc(C(=O)Oc2cc(N)n(S(=O)(=O)c3ccc(C)cc3)n2)cc1` gave HCV inhibitor 4%, FMDV inh 23%, Sm TGR inh -1% and HCMV inh -6.
Screening COCCN(C(=O)c1ccccc1)c1nc(-c2ccc(OC)cc2)cs1 returned HCV inhibitor -4%, FMDV inh 15%, Sm TGR inh 2% and HCMV inh 21.
For O=C(NCc1ccccn1)Nc1cc(Cl)ccc1Cl the results were HCV inhibitor 4%, FMDV inh 8%, Sm TGR inh -8% and HCMV inh -67*.
`O=C(Nc1ccc2oc(-c3cccnc3)nc2c1)c1ccc(-c2ccccc2)o1` gave FMDV inh 35µM*, Vaccinia Venus -20%, Sm TGR inh 35µM*, HCMV inh -73* and VACV mCherry inh -16%.
For CCOc1ccc(N(CC(=O)NC2CCCC2)C(=O)CSc2nnc(COc3ccccc3)o2)cc1 the results were HCV inhibitor 22µM*, Vaccinia Venus -15%, Sm TGR inh 18%, HCMV inh inconclusive and VACV mCherry inh -8%.
